Screening results as filed in PubChem.
ELG1 repair inh = qHTS screen for small molecules that inhibit ELG1-dependent DNA repair in human embryonic kidney (HEK293T) cells expressing luciferase-tagged ELG1 | 2.3% of 330,000 active | AID 504467, 2011 | Potency, µM (titrated, usually from 46.1 µM), for inactives: top-dose activity change, negative = inhibition, usual class: inhibitors | HEK293T ELG1-luciferase reporter, luminescence, 16 h; DNA damage induced by 5-fluorouridine; note: potency is the fitted concentration of half-maximal effect; nearly all actives have a fitted effect of over 55% in size
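Luminescence from the luciferase reporter, measured 30 min after ONE-Glo reagent at room temperature, was the read-out. Beforehand, 2,000 cells per well were exposed for 16 hr at 37 °C to 5-fluorouridine together with compound or vehicle.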
Giardia killer = Small Molecules that selectively kill Giardia lamblia: qHTS; Giardia lamblia trophozoite viability; activity change, % at 7.66 µM, hits read low; 0.15% of 340,000 active; AID 540267, 2011; in the data active = activity change below about -80%; inconclusive = between about -30% and that limit;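 note: parasites exposed to compound for two days anaerobically before the ATP read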
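Giardia lamblia trophozoites (100 cells/well) were incubated with compounds for 48 h at 37 deg C under anaerobic conditions. Viability was read as ATP content by one-step luminescence after 15-30 min at room temperature.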
DT40 TDP1 CPT = qHTS for Inhibitors of human tyrosyl-DNA phosphodiesterase 1 (TDP1): qHTS in cells in presence of CPT | chicken DT40 Tdp1-/-;hTDP1 cells + 20 nM CPT, ATP luminescence, 48 h | Potency, µM (series often up to 46.2 µM), for inactives: top-dose activity change, negative = growth inhibition, usual class: inhibitors | 12% of 420,000 active | AID 686979, 2013; note: potency is the fitted concentration of half-maximal effect; nearly all actives have a fitted effect of over 55% in size
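Chicken DT40 Tdp1-/- cells complemented with human TDP1, 400 cells/well, exposed to compounds plus 20 nM camptothecin for at least 48 h at 37 C; viability read as ATP content by CellTiter-Glo luminescence.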
TDP1 inh = qHTS Assay for Inhibitors of Tyrosyl-DNA Phosphodiesterase (TDP1) | 0.28% of 350,000 active | recombinant TDP1, AlphaScreen DNA substrate cleavage | Potency, µM (highest dose often 130 µM), without a hit: at the highest dose activity change, negative = inhibition, most hits filed as inhibitors | AID 485290, 2010; note: potency is the fitted concentration of half-maximal effect; nearly all actives have a fitted effect of over 40% in size
Target sequence (Q9NUW8 whole entry, looked up): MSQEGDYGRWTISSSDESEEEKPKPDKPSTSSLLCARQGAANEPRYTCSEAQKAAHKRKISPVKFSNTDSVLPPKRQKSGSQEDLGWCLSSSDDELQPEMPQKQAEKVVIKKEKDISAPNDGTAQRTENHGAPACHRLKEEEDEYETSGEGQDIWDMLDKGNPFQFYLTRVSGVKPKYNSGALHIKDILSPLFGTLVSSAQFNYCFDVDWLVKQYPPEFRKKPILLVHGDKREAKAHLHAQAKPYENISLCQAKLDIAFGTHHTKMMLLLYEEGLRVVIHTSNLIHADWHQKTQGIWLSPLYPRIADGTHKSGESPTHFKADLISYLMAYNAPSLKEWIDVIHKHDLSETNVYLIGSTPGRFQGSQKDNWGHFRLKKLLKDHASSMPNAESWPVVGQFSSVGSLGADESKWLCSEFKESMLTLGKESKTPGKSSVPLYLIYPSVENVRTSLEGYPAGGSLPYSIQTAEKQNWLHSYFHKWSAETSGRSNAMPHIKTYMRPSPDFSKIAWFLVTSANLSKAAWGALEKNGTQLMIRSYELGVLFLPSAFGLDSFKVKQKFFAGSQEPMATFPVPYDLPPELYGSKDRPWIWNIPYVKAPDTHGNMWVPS
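Compounds were preincubated with Tdp1 (1 nM final) for 15 min at room temperature before substrate (15 nM final) started a 5 min reaction; beads (10 ug/ml final) were then added for 10 min before AlphaScreen detection.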
IL-1B inflam inh = qHTS for Inhibitors of Inflammasome Signaling: IL-1-beta AlphaLISA Primary Screen | activity change, % at 57.5 µM | 4.7% of 360,000 active | THP-1 LPS/ATP IL-1B secretion, AlphaLISA, 16 h; hits give low values; in the data active = activity change below about -50%; inconclusive = mostly about -30% to -49%
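THP-1 cells pretreated 1 hr with compounds (up to 57.5 uM final), then stimulated with LPS (250 ng/mL final) plus ATP (1.25 mM final); secreted IL-1B measured by AlphaLISA after 16 hr, decreased signal indicating inhibition.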
TDP1 cell noCPT = qHTS for Inhibitors of human tyrosyl-DNA phosphodiesterase 1 (TDP1): qHTS in cells in absence of CPT; 15% of 420,000 active; DT40 Tdp1-/- hTDP1 cells, no CPT, ATP luminescence, 48 h; Potency, µM (doses to about 46.2 µM), inactives show at the highest dose activity change, negative = growth inhibition, usual class: inhibitors; note: potency is the fitted concentration of half-maximal effect; nearly all actives have a fitted effect of over 55% in size
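Readout: luminescence from CellTiter-Glo after 30 min in the dark at RT. Cells: DT40 Tdp1-/- with stable hTDP1, 400/well. Exposure: compounds alone, ≥48 hr, 37 °C.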
* marks the source's active call; other numbers are inactive results; [ ] = another dose, or the depositor's remark. Sampled rows, rich in hits. Any-hit rate of the full collection: about 19%. Unless noted, calls come from the whole dose curve; as a rule, active = well fitted curve in the direction sought with a large enough effect; inconclusive = small, poorly fitted or top-dose-only effect, or another doubt; inactive = no such curve, though single readings can be large; an effect the other way counts as inactive or inconclusive. % is set by controls: 0 for no effect and ±100 for the full control effect.

For CCCCC(=O)N(C)c1c(C)nc2ccc(C(=O)NCc3ccccc3OC)cn12 the results were DT40 TDP1 CPT -5%, IL-1B inflam inh 8 and TDP1 cell noCPT -5%.
Screening CNC(=S)N(CCc1c(C)[nH]c2ccc(C)cc12)Cc1cc(OC)c(OC)c(OC)c1 returned ELG1 repair inh inconclusive, Giardia killer inconclusive, DT40 TDP1 CPT inconclusive, TDP1 inh 8%, IL-1B inflam inh -9 and TDP1 cell noCPT 15µM*.
For CC(=O)c1cccc(NC(=O)c2ccc(S(=O)(=O)N3CCCCC3)cc2)c1 the results were ELG1 repair inh inconclusive, Giardia killer 3, DT40 TDP1 CPT 23µM*, TDP1 inh 2%, IL-1B inflam inh -26 and TDP1 cell noCPT 18µM*.
For CCN1CCN(c2ccc(Cl)cc2NC(=O)c2ccco2)CC1 the results were ELG1 repair inh -9%, Giardia killer 2, DT40 TDP1 CPT inconclusive, TDP1 inh -2%[56.1 µM], IL-1B inflam inh -62* and TDP1 cell noCPT inconclusive.
O=C(Cc1cccs1)NC1CC(=O)N(c2cccc(F)c2)C1 (stereo not given) was read as DT40 TDP1 CPT -4%, TDP1 inh -3% and TDP1 cell noCPT -4%.
For CC1CCN(c2oc(-c3cccs3)nc2S(=O)(=O)c2ccccc2)CC1 the results were DT40 TDP1 CPT inconclusive, TDP1 inh 3% and TDP1 cell noCPT 21µM*.
`CCOc1ccccc1NC(=O)CSc1cn(CC(=O)N2CCCCCC2)c2ccccc12` gave DT40 TDP1 CPT inconclusive, TDP1 inh 5% and TDP1 cell noCPT 26µM*.
For COC(=O)c1ccc(OC(=O)/C=C/c2ccco2)cc1 the results were ELG1 repair inh 14%, Giardia killer 16, DT40 TDP1 CPT 3%, TDP1 inh 4%, IL-1B inflam inh 16 and TDP1 cell noCPT -19%.
For O=C(Nc1ccc(OC(F)(F)F)cc1)c1noc2c1CCCC2 the results were DT40 TDP1 CPT 7%, TDP1 inh 4% and TDP1 cell noCPT -10%.
For CCN(CC(=O)Nc1c(F)cccc1F)C(=O)c1cccc(S(=O)(=O)N2CCc3ccccc3C2)c1 the results were ELG1 repair inh -11%, Giardia killer 2, DT40 TDP1 CPT inconclusive, IL-1B inflam inh -1 and TDP1 cell noCPT inconclusive.
For Cn1c(=O)[nH]c(=O)c2c1nc1n2CCN1c1ccccc1 the results were DT40 TDP1 CPT -12%, TDP1 inh -5% and TDP1 cell noCPT -13%.
For O=C(c1cc(-c2cccs2)nc2ccccc12)N1CCN(S(=O)(=O)c2ccccc2)CC1 the results were ELG1 repair inh 16µM*, Giardia killer -8, DT40 TDP1 CPT inconclusive, TDP1 inh 5%, IL-1B inflam inh -11 and TDP1 cell noCPT inconclusive.
Screening CCN1CCN(c2cc(SC(C)C)nc(-c3ccc(OC)cc3)n2)CC1 returned ELG1 repair inh 2%, Giardia killer 0, DT40 TDP1 CPT 23µM*, TDP1 inh 1%, IL-1B inflam inh -82* and TDP1 cell noCPT inconclusive.
Cn1cccc2[nH]c(=O)nc1-2 was read as ELG1 repair inh -28%, Giardia killer -20, DT40 TDP1 CPT -17%, TDP1 inh 0%, IL-1B inflam inh 3 and TDP1 cell noCPT 2%.
Screening Cc1ccc(C(OCC(C)(C)C[N+](C)(C)C)c2ccccc2)cc1 (stereo not given) returned ELG1 repair inh inconclusive, Giardia killer 15, DT40 TDP1 CPT 5.8µM*, TDP1 inh 4%, IL-1B inflam inh -52* and TDP1 cell noCPT 5.2µM*.
`CC(C)(C)n1nnnc1C(c1ccc(F)cc1)N(Cc1ccc(F)cc1)Cc1ccco1` (stereo not given) gave ELG1 repair inh 6%, Giardia killer 7, DT40 TDP1 CPT inconclusive, TDP1 inh 0%, IL-1B inflam inh -18 and TDP1 cell noCPT inconclusive.
CC(C)c1ccc(Nc2cc(C(=O)NC3CCCCC3)c3ccccc3n2)cc1 was read as DT40 TDP1 CPT 10µM*, TDP1 inh 2% and TDP1 cell noCPT 21µM*.
Cc1nc(C)n(CC(C)C(=O)N2CCN(S(=O)(=O)c3ccc(Cl)cc3)CC2)n1 (stereo not given) was read as ELG1 repair inh -3%, Giardia killer 35, DT40 TDP1 CPT 11%, IL-1B inflam inh 44 and TDP1 cell noCPT -8%.
COc1ccc(CNC(=O)C(c2ccncc2)N(C(=O)Cc2cccs2)c2ccc(C)cc2)cc1 (stereo not given) was read as ELG1 repair inh -13%, Giardia killer -2, DT40 TDP1 CPT -29%, TDP1 inh 3%, IL-1B inflam inh -3 and TDP1 cell noCPT -25%.
For CN(C)CCNC(=O)CCCn1c(=O)c2cccn2c2ccccc21 the results were DT40 TDP1 CPT 15%, TDP1 inh 9% and TDP1 cell noCPT -3%.
`COc1cccc(C2c3c(ncn(-c4cccc(C#N)c4)c3=N)Oc3ccc4ccccc4c32)c1` (stereo not given) gave TDP1 inh 3%.
CSC(=S)NN=C(C)c1cccc(C)n1 was read as Giardia killer -1, DT40 TDP1 CPT 0.033µM*, IL-1B inflam inh inconclusive and TDP1 cell noCPT 0.018µM*.
COc1cc(/C=N/NC(N)=S)ccc1OC(=O)c1ccc(C)cc1 was read as ELG1 repair inh inconclusive, Giardia killer 5, DT40 TDP1 CPT -20%, TDP1 inh 11%, IL-1B inflam inh 44 and TDP1 cell noCPT -18%.
Screening CC(C)(C)OC(=O)NCCCCCNC(=O)c1nc[nH]c1C(=O)N1CCN(C(=O)OC(C)(C)C)CC1 returned ELG1 repair inh inconclusive, Giardia killer 9, DT40 TDP1 CPT inconclusive, TDP1 inh -2%, IL-1B inflam inh 5 and TDP1 cell noCPT 16µM*.
